Several values for one entry are separate records, joined by “and”; a condition that tells them apart may be missing. Equal values may be shown once. About 79,000 compounds went through this panel and 15% of them were active in at least one assay; those are over-represented in the sample as a whole. Activity calls are given as the source filed them. No stated cut-off is given here; in the data, active means growth inhibition above about 70%; inactive means the rest.
Columns and labels:
[1] = NCI Yeast Anticancer Drug Screen. Data for the rad50 strain (AID 155);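 further: 0% = growth of vehicle-only cultures of the same strain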; settings: S. cerevisiae rad50 strain growth inhibition, active compounds read high
Method in brief: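 DNA repair mutant yeast, compound exposure, growth read-out; inhibition is taken relative to vehicle.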

[2] = NCI Yeast Anticancer Drug Screen. Data for the mec2-1 strain (AID 157); settings: S. cerevisiae mec2-1 strain, active compounds read high
Method in brief: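 Vehicle-treated cultures served as reference for growth inhibition of compound-exposed mec2-1 yeast.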

[3] = NCI Yeast Anticancer Drug Screen. Data for the sgs1 mgt1 strain (AID 161);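 further: 0% = growth of cultures given vehicle only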; settings: S. cerevisiae sgs1 mgt1 strain, active compounds read high
Method in brief: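 Test agents were incubated with a DNA-repair-mutant yeast strain. Growth was then read and compared against vehicle-treated controls.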

[4] = NCI Yeast Anticancer Drug Screen. Data for the cln2 rad14 strain (AID 165);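 further: 0% = growth equal to vehicle treated cultures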; settings: S. cerevisiae cln2 rad14 strain, active compounds read high
Method in brief: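 Each compound was tested on cln2 rad14 yeast. Inhibition of growth was calculated against vehicle-exposed controls.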

[5] = NCI Yeast Anticancer Drug Screen. Data for the bub3 strain (AID 167); settings: S. cerevisiae bub3 mutant strain, active compounds read high
Method in brief: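 In this screen, a yeast mutant lacking normal mitotic checkpoint function is challenged with compound. Relative growth versus vehicle gives the inhibition value.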

[6] = NCI Yeast Anticancer Drug Screen. Data for the mlh1 rad18 strain (AID 175); settings: S. cerevisiae mlh1 rad18 strain growth inhibition, active compounds read high
Method in brief: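 Vehicle-treated cultures served as the reference for growth inhibition in a yeast strain carrying DNA damage repair alterations exposed to each compound.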

[7] = at 5.0 µM (retest, dose inferred, filed as 0.5)
[8] = at 50.0 µM (retest, dose inferred, filed as 5.0)

Measured: growth inhibition

CC1=CC2OC3CC4OC(=O)/C=C/C=C/C(=O)OCCC(C)C(O)C(=O)OCC2(CC1O)C4(C)C31CO1 (configuration not stated)
active: [1]; [7] 96% | [1]; [8] 98% | [1]; at 50.0 µM 92.3% | [2]; [7] 96% | [2]; [8] 98% | [2]; at 50.0 µM 93.1% | [3]; [7] 98% | [3]; [8] 99% | [3]; at 50.0 µM 93.2% | [4]; [7] 97% | [4]; [8] 98% | [4]; at 50.0 µM 91.7% | [5]; [7] 96% | [5]; [8] 98% | [5]; at 50.0 µM 91.7% | [6]; [7] 96% | [6]; [8] 97% | [6]; at 50.0 µM 91.5%

O=C(CBr)OCc1ccccc1
active: [1]; [7] 96% and 98% | [1]; [8] 99% | [1]; at 50.0 µM 99.5% | [2]; [7] 98% and 99% | [2]; [8] 99% and 100% | [2]; at 50.0 µM 99.8% | [3]; [7] 97% and 100% | [3]; [8] 99% and 100% | [3]; at 50.0 µM 99.7% | [4]; [7] 84% and 93% | [4]; [8] 99% | [4]; at 50.0 µM 99.4% | [5]; [7] 97% and 99% | [5]; [8] 99% | [5]; at 50.0 µM 99.4% | [6]; [7] 99% | [6]; [8] 99% | [6]; at 50.0 µM 99.4%

S=P(Nc1ccccc1)(Nc1ccccc1)Nc1ccccc1
active: [1]; [8] 94% | [1]; at 50.0 µM 96.8% | [2]; [8] 94% | [2]; at 50.0 µM 98% | [3]; [8] 95% | [3]; at 50.0 µM 96.8% | [4]; [8] 94% | [4]; at 50.0 µM 97.7% | [5]; [8] 92% | [5]; at 50.0 µM 98.2% | [6]; [8] 94% | [6]; at 50.0 µM 96.8%
inactive: [1]; [7] 21% | [2]; [7] 18% | [3]; [7] 12% | [4]; [7] 7% | [5]; [7] 19% | [6]; [7] 23%

C[CH2][Sn][CH2]C.c1cc[c]([Ge]([c]2ccccc2)[c]2ccccc2)cc1.c1cc[c]([Sn]([c]2ccccc2)[c]2ccccc2)cc1
active: [1]; [7] 99% | [1]; [8] 96% | [1]; at 50.0 µM 99.2% | [2]; [7] 99% | [2]; [8] 98% | [2]; at 50.0 µM 99.5% | [3]; [7] 100% | [3]; [8] 98% | [3]; at 50.0 µM 99.5% | [4]; [7] 98% | [4]; [8] 97% | [4]; at 50.0 µM 98.4% | [5]; [7] 99% | [5]; [8] 95% | [5]; at 50.0 µM 99.3% | [6]; [7] 99% | [6]; [8] 97% | [6]; at 50.0 µM 98.8%

O=C(c1ccccc1)c1c(CC(O)c2ccncc2)n(C(=O)c2ccccc2)c2ccccc12 (configuration not stated)
inactive: [1]; [7] 18% | [2]; [7] -2% | [3]; [7] 8% | [4]; [7] 18% | [5]; [7] -3% | [6]; [7] 19%
active: [1]; [8] 95% | [1]; at 50.0 µM 94% | [2]; [8] 96% | [2]; at 50.0 µM 92.5% | [3]; [8] 97% | [3]; at 50.0 µM 92.2% | [4]; [8] 96% | [4]; at 50.0 µM 82.7% | [5]; [8] 98% | [5]; at 50.0 µM 92.2% | [6]; [8] 95% | [6]; at 50.0 µM 93.8%

Cc1ccc2ccccc2c1NC1=NCCO1
inactive: [1]; [7] 24% | [1]; [8] 45% | [1]; at 50.0 µM -15.6% | [2]; [7] 25% | [2]; [8] 20% | [2]; at 50.0 µM -10.9% | [3]; [7] 21% | [3]; [8] 11% | [3]; at 50.0 µM -5.65% | [4]; [7] 17% | [4]; [8] 26% | [4]; at 50.0 µM 17% | [5]; [7] 18% | [5]; [8] 6% | [5]; at 50.0 µM 11.8% | [6]; [7] 30% | [6]; [8] 17% | [6]; at 50.0 µM -10.1%

CC(C)CCCC(C)CCC1C(=O)NC(=O)NC1=O (configuration not stated)
inactive: [1]; [7] 6% | [1]; [8] 23% | [1]; at 50.0 µM -6.75% and 8.2% | [2]; [7] -17% | [2]; [8] 4% | [2]; at 50.0 µM -0.5% and -2.3% | [3]; [7] -6% | [3]; [8] 21% | [3]; at 50.0 µM -8.05% and 38.9% | [4]; [7] -1% | [4]; [8] 3% | [4]; at 50.0 µM -31.1% and -44.4% | [5]; [7] -3% | [5]; [8] -3% | [5]; at 50.0 µM -5.55% and -18.1% | [6]; [7] 13% | [6]; [8] 48% | [6]; at 50.0 µM 2.7% and -0.7%

O=C(c1ccccc1)C1CCCN(CCc2ccccc2)C1 (configuration not stated)
active: [2]; [8] 70% | [3]; at 50.0 µM 73.3% | [4]; at 50.0 µM 82% | [5]; at 50.0 µM 84.2%
inactive: [1]; [7] 54% | [1]; [8] 64% | [1]; at 50.0 µM 57.3% | [2]; [7] 31% | [2]; at 50.0 µM 55.7% | [3]; [7] 54% | [3]; [8] 63% | [4]; [7] 48% | [4]; [8] 62% | [5]; [7] 43% | [5]; [8] 56% | [6]; [7] 56% | [6]; [8] 67% | [6]; at 50.0 µM 67.7%

CCN(CC)CC(=O)c1ccc2c(ccc3ccccc32)c1
inactive: [1]; [7] 15% | [2]; [7] 26% | [3]; [7] 6% | [4]; [7] -1% | [5]; [7] 8% | [6]; [7] 43%
active: [1]; [8] 98% | [1]; at 50.0 µM 99.2% | [2]; [8] 100% | [2]; at 50.0 µM 99.5% | [3]; [8] 99% | [3]; at 50.0 µM 99.5% | [4]; [8] 97% | [4]; at 50.0 µM 99.3% | [5]; [8] 99% | [5]; at 50.0 µM 99.2% | [6]; [8] 99% | [6]; at 50.0 µM 99.3%
